In PubChem BioAssay AID504832 (National Center for Advancing Translational Sciences (NCATS), 2011):
The whole screen tested about 310,000 compounds, of which about 18,000 (5.8%) were called active. Entries that show only a call come without a potency. Another 22% or so got no clear call; they are omitted. Many of the other results were omitted from the sample, so actives are more common in it than they were. Values without a mark were called inactive. The call rests on the fitted dose curve; in most records, active means well fitted inhibition curve with a large enough effect; inconclusive means small, poorly fitted or top-dose-only effect, or another doubt; inactive means no such curve, though single readings can be large or run the other way.

Experiment: Primary qHTS for delayed death inhibitors of the malarial parasite plastid, 48 hour incubation
Settings: P. falciparum luciferase growth in erythrocytes; series mostly up to 28.7 µM
Summary of the method: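 Luciferase-expressing parasites in RBCs, 2% Hct / 0.1% parasitemia final; RPMI 1640 + 0.5% Albumax; 37 C, 5% CO2, one generation; luminescence read-out, lower signal = inhibition.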
Potency means the concentration at half of the fitted maximal effect.

| Structure (SMILES) | Potency | activity change, negative = inhibition |
| --- | --- | --- |
| COC(=O)c1noc(C)c1-c1ccnn1C(=O)c1ccc(Cl)cc1 | inactive |  |
| CCOC(=O)Cc1csc(NC(=O)CSc2ccc(Br)cc2)n1 | 10.4 µM (active) |  |
| O=C(NCCSc1ncc(-c2ccccc2)[nH]1)c1ccco1 | inactive |  |
| Cc1ccc(S(=O)(=O)N2CCCCC2)cc1C(=O)N(C)CC(=O)Nc1cccc(F)c1 | inactive |  |
| CNC(=O)c1ccc(NC(=O)c2cccc(C(F)(F)F)c2)cc1 | inactive |  |
| CCOC(=O)c1nnn2c3ccccc3c(=O)n(C)c12 | inactive |  |
| Cc1coc2c1c(C)cc1oc(=O)c(CC(=O)NCC(=O)N[C@H](C(=O)O)C(C)C)c(C)c12 |  | -9.45% [at 0.00184 µM] |
| Cc1ccc(C(=O)NCC(=O)OCC(=O)NC2CCCCCCC2)cc1 | inactive |  |
| Cc1cccc2[nH]c(CN(C)C(=O)C3CCC(=O)N(CCc4ccccc4)C3)nc12 (stereo unspecified) | inactive |  |
| Cc1ccc(C(=O)OCC(=O)N2CC(C)CC(C)C2)cc1S(=O)(=O)N1CCCCC1 (stereo unspecified) | inactive |  |
| COc1ccccc1C(=O)NC(=S)Nc1ccccc1N1CCCCC1 | inactive |  |
| CCC(C)(NC(=O)c1ccccn1)C(=O)NC1CCCCC1 (stereo unspecified) | inactive |  |
| CC1CCCCC1NC(=O)COC(=O)Cc1ccc(Cl)cc1 (stereo unspecified) | inactive |  |
| COCCNC(=O)COc1ccc(C)c(C)c1 | inactive |  |
| COc1ccccc1/C=N/N1CCN(Cc2ccccc2Cl)CC1 | inactive |  |
| Cc1c(-c2nn(C)c(=O)c3ccccc23)oc2ccc(F)cc2c1=O | 2.62 µM (active) |  |
| O=C(N[C@@H](Cc1c[nH]c2ccccc12)C(=O)O)OCC1c2ccccc2-c2ccccc21 | inactive |  |
| COc1cccc(CNn2cn[nH]c2=S)c1OCc1ccccc1 | 10.4 µM (active) |  |
| COc1ccc(C(=O)NCC(=O)N/N=C/c2ccc([N+](=O)[O-])s2)cc1OC | inactive |  |
| Cc1coc2c(O)cc3c(c12)OC1(N2CCCCC2)C(=O)NCCCC31 (stereo unspecified) | 11.7 µM (active) |  |
| Cc1ccc2[nH]c(=O)c(CC(=O)O)c(-c3ccccc3)c2c1 | inactive |  |
| COc1ccc(CS(=O)/C(Cl)=C(/Cl)C(=O)Nc2ccc(OC)nc2)cc1 (stereo unspecified) | 9.28 µM (active) |  |

| Structure (SMILES) | Potency | activity change, negative = inhibition |
| --- | --- | --- |
| NC(=O)c1oc2ccccc2c1NC(=O)CS(=O)(=O)c1ccccc1 | inactive |  |
| Cc1cc(C)cc(NC(=S)NC2CC3CCCC(C2)N3Cc2cccs2)c1 (stereo unspecified) | 9.28 µM (active) |  |
| CCN(CC)S(=O)(=O)c1ccc(N2CCOCC2)c(NC(=O)C2CSC3(C)CCC(=O)N23)c1 (stereo unspecified) | inactive |  |
| O=S(=O)(c1ccc(SCc2ccccc2)nc1)N1CCCCCC1 | inactive |  |
| O=C(Nc1ccc(S(=O)(=O)N2CCCC2)cc1Cl)C1=COCCO1 | inactive |  |
| O=C(CSCc1ccccc1)N1CCc2ccccc21 | inactive |  |
| CCOC(=O)CC1C(=O)NCCN1c1nc2c(C)cccn2c(=O)c1/C=C1\SC(=S)N(C(C)CC)C1=O (stereo unspecified) | 8.28 µM (active) |  |
| NS(=O)(=O)c1cccnc1Nc1cccc(Cl)c1 | inactive |  |
| Cc1ccc(C(=O)c2c(NC(=O)c3ccncc3)sc3c2CCCC3)cc1 | 6.57 µM (active) |  |
| COc1ccccc1C(=O)NCCC(=O)N(C)Cc1cccnc1 | inactive |  |
| Cc1ccc(CNS(=O)(=O)CCNC(=O)c2ccccc2)cc1 | inactive |  |
| CC(=O)Nc1c2c(nn1-c1cccc(C)c1)CSC2 | inactive |  |
| CC(C)(C)NC(=O)C(c1ccc(Cl)cc1)N(CCO)C(=O)c1snc(C(N)=O)c1N (stereo unspecified) | 6.57 µM (active) |  |
| COc1ccc(C)cc1N(CC(=O)N1CCCC1)S(=O)(=O)c1ccccc1 | inactive |  |
| Cc1cccc(C)c1NC(=O)CNC(=O)c1c(C)nn(-c2ccccc2)c1C | inactive |  |
| CS(=O)(=O)c1ccc(C(=O)OCC(=O)NNC(=O)COc2ccc(Cl)cc2)cc1 | inactive |  |
| COCCNC(=O)C(c1ccc(C)o1)N(Cc1ccccc1)C(=O)Cn1nnc2ccccc21 (stereo unspecified) | inactive |  |
| CCCCNC(=O)Cn1nc(C)c(S(=O)(=O)N2CCOCC2)c1C | inactive |  |
| COc1ccc(NC(=O)CCCC(=O)c2ccccc2)cc1 | inactive |  |
| C/C(=N\NC(=S)NC(C)C)c1ccc(C(C)(C)C)cc1 | inactive |  |
| O=C(Nn1cc(C(=O)N2CCN(c3ccccc3F)CC2)c2ccccc2c1=O)c1cnccn1 | 10.4 µM (active) |  |
| CCC(C)(C)NC(=O)C(c1cccn1C)N(Cc1ccc(C)cc1)C(=O)Cn1nnc2ccccc21 (stereo unspecified) | inactive |  |

| Structure (SMILES) | Potency | activity change, negative = inhibition |
| --- | --- | --- |
| CC(=O)Nc1ccc(S(=O)(=O)N2CCC(C(=O)NC3CC3)CC2)cc1 | inactive |  |
| Cc1ccc(S(=O)(=O)NCc2ccc(C(=O)NC3CCC(C)CC3)cc2)cc1 (stereo unspecified) | inactive |  |
| Cc1cccc(OC(C)C(=O)N2CCc3ccccc3C2)c1 (stereo unspecified) | inactive |  |
| Cc1ccc2nc(Nc3ccccc3O)nc(-c3ccccc3)c2c1 | 13.1 µM (active) |  |
| COc1cc(NS(=O)(=O)c2ccc(NC(=O)c3ccc([N+](=O)[O-])cc3)cc2)ncn1 | inactive |  |
| CCNS(=O)(=O)c1ccc(CCC(=O)N2CCN(c3ccc(OC)cc3)CC2)cc1 | inactive |  |
| NC(N)=N/N=C/c1ccc(OCc2ccc(Cl)cc2Cl)cc1 | 9.28 µM (active) |  |
| CN(CC(=O)Nc1ccc(Cl)cc1)C(=O)c1ccc(COc2ccccc2)cc1 | inactive |  |
| CC(=O)N1CCc2cc(S(=O)(=O)NC3CCCCC3)ccc21 | inactive |  |
| COc1cc(NC(=O)C2CC(c3ccccc3O)=NO2)c(OC)cc1Cl (stereo unspecified) | inactive |  |
| COCc1ccc(CN2CCC(Oc3ccc(C(=O)NCc4ccccn4)cc3)CC2)o1 | inactive |  |
| CSC(=S)N/N=C/c1c[nH]c2ccccc12 | inactive |  |
| COc1ccc(NC(=O)CSc2nnc(Cc3ccccc3)c(=O)n2N)cc1 | inactive |  |
| CCOc1cccc(-c2nnc(SCC(=O)NC3CC3)n2C)c1 | inactive |  |
| C[C@H](NC(=O)C1CC(=O)N(c2ccc3c(c2)OCCO3)C1)C(=O)N1CCC(C(=O)O)CC1 (stereo partly specified) | inactive |  |
| COc1cccc(C(=O)Nc2c3c(nn2-c2cccc(C)c2C)CS(=O)(=O)C3)c1OC | 10.4 µM (active) |  |
| O=C(O)CSc1ccc(S(=O)(=O)N2CCCC2)cn1 | inactive |  |
| CCOC(=O)N1CCC(NC(=O)c2cnn3ccccc23)CC1 | inactive |  |
| COc1ccc(CCNC(=O)C(=O)NCC2OCCN2S(=O)(=O)c2ccc(OC)c(C)c2)cc1 (stereo unspecified) | inactive |  |
| CN(CC(=O)NNC(=O)CNC(=O)c1ccccc1Cl)S(=O)(=O)c1ccc(Cl)cc1 | inactive |  |
| COc1ccccc1N(C)C(=O)c1cc(S(=O)(=O)N2CCc3ccccc32)cn1C | 11.7 µM (active) |  |
| CCOC(=O)c1c(C)[nH]c2c1-c1ccccc1C(=O)C2=O | 1.47 µM (active) |  |

| Structure (SMILES) | Potency | activity change, negative = inhibition |
| --- | --- | --- |
| CN(CC(=O)Nc1c(Cl)cccc1Cl)C(=O)CNC(=O)C1CCCCC1 | inactive |  |
| CC(=O)Nc1ccc(NC(=O)CSC2=NS(=O)(=O)c3ccccc3N2)cc1 | inactive |  |
| CCN(CC)S(=O)(=O)c1ccc(-c2cn3ccc(C)cc3n2)cc1 | inactive |  |
| Cc1cccc(-c2nnc(SCC(=O)O)n2Cc2ccccc2)c1 | inactive |  |
| CC(C)[C@H](NC(=O)N1CCn2c1nc1ccccc12)C(=O)NC1CC1 | inactive |  |
| CCCCOc1ccc(N(CC(=O)NCC2CCCO2)C(=O)CCC(=O)Nc2cc(C)ccn2)cc1 (stereo unspecified) | 9.28 µM (active) |  |
| Cc1ccc(S(=O)(=O)N2CCC3(CC2)OCCO3)c(C)c1 | inactive |  |
| O=C(COC(=O)c1ccc(F)cc1)NCCCc1ccccc1 | inactive |  |
| CC(C)c1nc2cc(C(=O)NC(C)c3cnn(C)c3)ccc2o1 (stereo unspecified) | inactive |  |
| Cc1cccc(COc2ccccc2/C=N/Nc2ccc([N+](=O)[O-])cc2)c1 | inactive |  |
| CC(C)CCn1c(=O)c2c(nc3n2CCCN3Cc2ccccc2)n(C)c1=O | 9.28 µM (active) |  |
| CC(C)CNC(=O)C(=O)NCC(c1ccc2c(c1)OCO2)N1CCOCC1 (stereo unspecified) | inactive |  |
| Cc1cccc(C(=O)NCC(=O)OCC(=O)N2CC3(C)CC2CC(C)(C)C3)c1 (stereo unspecified) | inactive |  |
| Cn1cc(C(=O)NCc2ccccc2F)cn1 | inactive |  |
| COc1ccc(/C=C2\SC(=O)N(CCC(=O)NC3CCS(=O)(=O)C3)C2=O)cc1 (stereo unspecified) | inactive |  |
| CC(O)COc1ccccc1 (stereo unspecified) | inactive |  |
| Cc1c(NC(=O)CSCc2ccccc2)cccc1C(=O)O | inactive |  |
| CC1CN(C(=S)Nc2ccccc2F)CC(C)O1 (stereo unspecified) | inactive |  |
| O=C(Nc1ccc(Sc2ccc(Br)cc2)cc1)c1ccco1 | 2.33 µM (active) |  |
| Cn1c(SCC(=O)N2CCCCC2)nc2c(c1=O)SCC2 | inactive |  |
| CCn1c(-c2ccncc2)n[nH]c1=S | inactive |  |
| COc1ccc(C(=O)Nc2ccc(C3(C#N)CCCC3)cc2)cc1OC | inactive |  |

| Structure (SMILES) | Potency | activity change, negative = inhibition |
| --- | --- | --- |
| CCC1CCCCN1C(=S)Nc1ccc(S(=O)(=O)Nc2ncccn2)cc1 (stereo unspecified) | inactive |  |
| Cc1cccc(-n2c(SCC(=O)Nc3cccc(S(=O)(=O)NC4=NCCCCC4)c3)nc3ccccc3c2=O)c1C | 13.1 µM (active) |  |
| COc1ccc(S(=O)(=O)N2CCN(C)CC2)c(C)c1 | inactive |  |
| CC1Cc2ccccc2N1S(=O)(=O)c1ccc(Cl)nc1 (stereo unspecified) | inactive |  |
| Cc1c(C(C)(C)O)[nH]c2ccc(C#N)cc12 | inactive |  |
| COc1ccc(Cc2nc3ccc(C(=O)N4CCC(N(C)C)C4)cc3o2)cc1 (stereo unspecified) | inactive |  |
| COc1ccc(-c2[nH]ncc2/C=N/NC(=O)c2cc(Br)ccc2O)c(OC)c1 | inactive |  |
| O=C(NCc1ccco1)c1ccc([N+](=O)[O-])cc1Cl | inactive |  |
| COc1cccc2c(N/N=C/c3ccco3)cc(C)nc12 | inactive |  |
| Cc1ccc(S(=O)(=O)N(CC(=O)NCCSC2CCCCC2)c2ccccc2F)cc1 | 4.65 µM (active) |  |
| COC(=O)COc1ccc(S(=O)(=O)N2CCOCC2)cc1 | inactive |  |
| Cc1ccc2nc(SCC(=O)N3CC(C)OC(C)C3)nc(=O)n2c1 (stereo unspecified) | inactive |  |
| CCN(CC)c1ccc(NC(=O)CN2CCN(c3ccccn3)CC2)cc1 | inactive |  |
| CC(C)(C)N(Cc1ccccc1)C(=O)c1ccncc1 | inactive |  |
| CCN(CC)CCC(c1cc(OC)c(OC)c(OC)c1)c1c(OC)cc(OC)c2c(-c3ccccc3)cc(=O)oc12 (stereo unspecified) | 3.29 µM (active) |  |
| COc1ccc(CNC(=O)CNC(=O)c2sc3ccccc3c2Cl)cc1OC | inactive |  |
| Cc1nc2ccccc2c2oc(C(=O)NCC3CCCO3)cc12 (stereo unspecified) | inactive |  |
| CS(=O)(=O)Nc1ccccc1N=C(c1ccccc1)c1ccccc1 | inactive |  |
